What all share (experiment): DAPPL (digital affinity profiling via proximity ligation, sequencing); 10 mM Tris-HCl pH 7.5, 50 mM NaCl, 1 mM DTT, 4% glycerol, room temperature, 30 min; GST-TFs on glutathione beads, 16-mer random dsDNA library, 0.1% formaldehyde crosslink after washing; high values mean tight binding
One assay has as its target T1, FEV (Homo sapiens, UniProt Q99581 1-238).
T1 sequence: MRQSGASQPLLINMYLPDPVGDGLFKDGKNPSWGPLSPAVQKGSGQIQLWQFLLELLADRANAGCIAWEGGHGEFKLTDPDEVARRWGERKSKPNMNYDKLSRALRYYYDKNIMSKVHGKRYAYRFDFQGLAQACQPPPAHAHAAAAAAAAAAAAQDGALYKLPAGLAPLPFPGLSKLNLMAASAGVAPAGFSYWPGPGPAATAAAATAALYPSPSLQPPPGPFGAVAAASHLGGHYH
Particulars: protein: recombinant; tags: N-terminal GST; dsDNA, one strand shown. In short, it runs like this:
(§1)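 Human transcription factors fused to GST were expressed in yeast, captured on glutathione beads, given DNA barcodes and pooled with a GST-only negative control. Pools were incubated with 200 nmole of a 16-mer random double-stranded DNA library in Tris/NaCl/DTT/glycerol buffer at room temperature for 30 min. They were then washed, crosslinked with 0.1% formaldehyde, proximity-ligated (BsaI/T4 ligase, 1 h, 37 °C), PCR-amplified and sequenced on an Illumina NextSeq500. Binding signal is each 6-mer's read frequency for a factor divided by its frequency for the GST control.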

For another assay, the target named is ETV5 (Homo sapiens, UniProt P41161 1-510). Particulars: protein: recombinant; tags: N-terminal GST; dsDNA, one strand shown. In short, it runs like this: as §1
In another assay the target is HSF1 (Homo sapiens, UniProt Q00613 1-529). Particulars: protein: recombinant; tags: N-terminal GST; chain copies: 3; dsDNA, one strand shown. In short, it runs like this:
as §1

Another assay concerns the target T2, SPIC (Homo sapiens, UniProt Q8N5J4 1-248).
T2 sequence: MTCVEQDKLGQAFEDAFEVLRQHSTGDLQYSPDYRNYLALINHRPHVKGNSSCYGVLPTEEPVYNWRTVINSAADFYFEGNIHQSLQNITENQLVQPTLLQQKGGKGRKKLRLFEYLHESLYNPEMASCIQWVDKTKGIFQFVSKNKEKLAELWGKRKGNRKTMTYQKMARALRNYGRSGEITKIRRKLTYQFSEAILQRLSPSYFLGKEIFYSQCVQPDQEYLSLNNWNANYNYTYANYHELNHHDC
Particulars: protein: recombinant; tags: N-terminal GST; dsDNA, one strand shown. The gist of the method:
as §1

For another assay, the target named is ELF4 (Homo sapiens, UniProt Q99607 1-663). Particulars: protein: recombinant; tags: N-terminal GST; dsDNA, one strand shown. The gist of the method:
as §1

For the next assay, the target named is T3, ELK4 (Homo sapiens, UniProt P28324-2 1-405).
T3 sequence: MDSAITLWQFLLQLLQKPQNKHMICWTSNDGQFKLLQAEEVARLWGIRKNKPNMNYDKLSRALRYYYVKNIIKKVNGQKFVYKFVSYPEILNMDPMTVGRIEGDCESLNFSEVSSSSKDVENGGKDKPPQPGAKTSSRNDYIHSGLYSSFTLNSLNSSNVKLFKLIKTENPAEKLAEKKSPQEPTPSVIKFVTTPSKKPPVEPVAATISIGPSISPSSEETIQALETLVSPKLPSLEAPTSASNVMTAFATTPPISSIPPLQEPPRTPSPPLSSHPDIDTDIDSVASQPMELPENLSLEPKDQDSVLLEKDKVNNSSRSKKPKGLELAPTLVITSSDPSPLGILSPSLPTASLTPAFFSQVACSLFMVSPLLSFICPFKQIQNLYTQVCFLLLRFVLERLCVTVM
Particulars: protein: recombinant; tags: N-terminal GST; dsDNA, one strand shown. In short, it runs like this:
as §1

The target in a further assay is T4, ETV2 (Homo sapiens, UniProt O00321 1-342).
T4 sequence: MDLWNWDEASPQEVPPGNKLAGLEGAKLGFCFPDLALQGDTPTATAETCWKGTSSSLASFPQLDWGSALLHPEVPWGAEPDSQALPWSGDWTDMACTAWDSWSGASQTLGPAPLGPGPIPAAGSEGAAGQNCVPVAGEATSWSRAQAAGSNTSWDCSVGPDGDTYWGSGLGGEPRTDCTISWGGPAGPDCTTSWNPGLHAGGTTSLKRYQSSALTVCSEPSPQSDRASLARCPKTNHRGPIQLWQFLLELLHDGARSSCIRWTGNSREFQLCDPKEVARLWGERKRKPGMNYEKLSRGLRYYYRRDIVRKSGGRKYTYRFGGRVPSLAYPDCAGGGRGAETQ
Particulars: protein: recombinant; tags: N-terminal GST; dsDNA, one strand shown. In short, it runs like this: as §1

Another assay deals with T5, ELF3 (Homo sapiens, UniProt P78545 1-371).
T5 sequence: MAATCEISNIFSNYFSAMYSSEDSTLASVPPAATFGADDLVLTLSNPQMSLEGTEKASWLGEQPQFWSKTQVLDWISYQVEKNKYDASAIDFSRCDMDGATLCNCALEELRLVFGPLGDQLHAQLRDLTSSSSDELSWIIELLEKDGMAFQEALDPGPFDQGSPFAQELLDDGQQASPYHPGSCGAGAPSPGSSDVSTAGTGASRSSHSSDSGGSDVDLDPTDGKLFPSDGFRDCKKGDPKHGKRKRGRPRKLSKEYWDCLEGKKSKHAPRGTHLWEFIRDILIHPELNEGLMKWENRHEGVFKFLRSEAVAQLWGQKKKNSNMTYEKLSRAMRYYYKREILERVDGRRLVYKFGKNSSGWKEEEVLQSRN
Particulars: protein: recombinant; tags: N-terminal GST; dsDNA, one strand shown. In short, it runs like this: as §1

A further assay deals with CRX (Homo sapiens, UniProt O43186 1-299). Particulars: protein: recombinant; tags: N-terminal GST; dsDNA, one strand shown. The gist of the method:
as §1

A further assay concerns the target ETV1 (Homo sapiens, UniProt P50549 1-477). Particulars: protein: recombinant; tags: N-terminal GST; dsDNA, one strand shown. In short, it runs like this: as §1

Chain of ELF4 (Q99607 whole entry): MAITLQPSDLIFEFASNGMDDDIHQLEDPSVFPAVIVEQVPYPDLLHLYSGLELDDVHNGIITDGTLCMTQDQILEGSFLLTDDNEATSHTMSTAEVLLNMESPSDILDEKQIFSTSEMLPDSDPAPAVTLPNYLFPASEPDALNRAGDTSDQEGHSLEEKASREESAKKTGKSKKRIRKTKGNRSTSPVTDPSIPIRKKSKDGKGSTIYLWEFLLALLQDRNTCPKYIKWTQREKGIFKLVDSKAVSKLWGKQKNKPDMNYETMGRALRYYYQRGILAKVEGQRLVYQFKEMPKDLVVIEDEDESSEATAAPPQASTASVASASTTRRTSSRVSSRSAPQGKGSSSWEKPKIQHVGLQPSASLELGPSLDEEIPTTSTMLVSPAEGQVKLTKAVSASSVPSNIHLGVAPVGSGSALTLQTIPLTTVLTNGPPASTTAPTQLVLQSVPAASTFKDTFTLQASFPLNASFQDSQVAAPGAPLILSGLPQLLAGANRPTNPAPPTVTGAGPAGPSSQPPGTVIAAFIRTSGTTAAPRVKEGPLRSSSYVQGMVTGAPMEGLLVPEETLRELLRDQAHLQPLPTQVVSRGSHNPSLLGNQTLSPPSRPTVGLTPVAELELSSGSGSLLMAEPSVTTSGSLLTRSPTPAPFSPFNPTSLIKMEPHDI
Chain of CRX (O43186 whole entry): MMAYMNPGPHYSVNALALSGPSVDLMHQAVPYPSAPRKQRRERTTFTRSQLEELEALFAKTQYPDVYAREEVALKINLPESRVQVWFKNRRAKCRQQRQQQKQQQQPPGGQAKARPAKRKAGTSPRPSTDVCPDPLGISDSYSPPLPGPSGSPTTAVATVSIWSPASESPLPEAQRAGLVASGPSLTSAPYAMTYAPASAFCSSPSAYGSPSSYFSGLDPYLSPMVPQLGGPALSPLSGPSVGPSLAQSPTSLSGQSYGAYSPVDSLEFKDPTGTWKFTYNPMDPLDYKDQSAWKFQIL
Chain of ETV5 (P41161 whole entry): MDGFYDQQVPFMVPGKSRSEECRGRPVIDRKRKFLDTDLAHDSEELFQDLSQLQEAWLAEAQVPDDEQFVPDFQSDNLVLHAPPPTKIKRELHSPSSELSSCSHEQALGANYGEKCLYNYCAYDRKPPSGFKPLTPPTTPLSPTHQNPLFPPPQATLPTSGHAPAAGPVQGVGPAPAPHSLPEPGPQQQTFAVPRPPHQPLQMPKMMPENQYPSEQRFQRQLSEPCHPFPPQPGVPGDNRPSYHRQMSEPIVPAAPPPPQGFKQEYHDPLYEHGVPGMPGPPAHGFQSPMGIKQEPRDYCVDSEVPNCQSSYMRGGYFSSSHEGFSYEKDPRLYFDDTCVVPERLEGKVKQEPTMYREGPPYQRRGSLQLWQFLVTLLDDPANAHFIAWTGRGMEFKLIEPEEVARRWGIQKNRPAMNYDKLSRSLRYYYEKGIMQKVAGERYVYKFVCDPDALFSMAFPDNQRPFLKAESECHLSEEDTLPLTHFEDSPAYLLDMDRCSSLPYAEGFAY
Chain of HSF1 (Q00613 whole entry): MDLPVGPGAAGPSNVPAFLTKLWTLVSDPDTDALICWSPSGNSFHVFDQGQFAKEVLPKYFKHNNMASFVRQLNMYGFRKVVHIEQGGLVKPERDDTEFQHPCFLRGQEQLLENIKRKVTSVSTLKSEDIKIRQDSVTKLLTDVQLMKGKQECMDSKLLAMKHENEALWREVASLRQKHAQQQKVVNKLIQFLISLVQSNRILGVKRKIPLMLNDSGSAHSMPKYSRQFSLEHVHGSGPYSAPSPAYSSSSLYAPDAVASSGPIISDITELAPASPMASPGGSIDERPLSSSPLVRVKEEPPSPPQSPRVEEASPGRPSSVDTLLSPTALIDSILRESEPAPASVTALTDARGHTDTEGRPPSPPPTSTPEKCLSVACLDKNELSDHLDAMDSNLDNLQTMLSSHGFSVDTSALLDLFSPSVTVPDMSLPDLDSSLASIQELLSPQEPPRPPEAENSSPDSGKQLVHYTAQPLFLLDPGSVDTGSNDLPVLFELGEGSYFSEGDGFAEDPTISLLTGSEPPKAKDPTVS
Chain of ETV1 (P50549 whole entry): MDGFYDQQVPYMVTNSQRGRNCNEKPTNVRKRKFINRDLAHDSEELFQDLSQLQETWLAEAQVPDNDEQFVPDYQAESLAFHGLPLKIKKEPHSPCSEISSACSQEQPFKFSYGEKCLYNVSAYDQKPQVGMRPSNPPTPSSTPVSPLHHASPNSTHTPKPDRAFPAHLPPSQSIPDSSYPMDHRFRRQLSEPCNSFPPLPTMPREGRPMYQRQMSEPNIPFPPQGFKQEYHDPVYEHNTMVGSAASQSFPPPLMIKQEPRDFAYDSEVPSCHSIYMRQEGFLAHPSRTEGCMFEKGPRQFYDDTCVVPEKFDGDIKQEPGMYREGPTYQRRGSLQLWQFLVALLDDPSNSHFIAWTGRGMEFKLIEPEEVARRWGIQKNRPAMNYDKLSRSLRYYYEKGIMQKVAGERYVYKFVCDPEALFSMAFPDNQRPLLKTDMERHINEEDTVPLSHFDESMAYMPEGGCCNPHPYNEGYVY

ATCCTG: the binding signal with FEV is 1.46 fold enrichment (6-mer frequency, TF over GST control); with ETV5, 1.71 fold enrichment (6-mer frequency, TF over GST control); with HSF1 it was 1.33 fold enrichment (6-mer frequency, TF over GST control); with SPIC, 1.19 fold enrichment (6-mer frequency, TF over GST control); in the assay with ELF4, 1.35 fold enrichment (6-mer frequency, TF over GST control); with ELK4, 1.33 fold enrichment (6-mer frequency, TF over GST control). The binding signal was 1.42 fold enrichment (6-mer frequency, TF over GST control) with ETV2; 1.35 fold enrichment (6-mer frequency, TF over GST control) with ELF3; 1.55 fold enrichment (6-mer frequency, TF over GST control) with CRX; 1.43 fold enrichment (6-mer frequency, TF over GST control) in the assay with ETV1.

As for TCCTCC, the binding signal with FEV was 1.55 fold enrichment (6-mer frequency, TF over GST control); with ETV5 it was 1.59 fold enrichment (6-mer frequency, TF over GST control); with HSF1, 1.27 fold enrichment (6-mer frequency, TF over GST control); with SPIC, 1.57 fold enrichment (6-mer frequency, TF over GST control); in the assay with ELF4, 1.62 fold enrichment (6-mer frequency, TF over GST control); in the assay with ELK4, 1.48 fold enrichment (6-mer frequency, TF over GST control). Further, the binding signal with ETV2 is 1.86 fold enrichment (6-mer frequency, TF over GST control); with ELF3, 1.22 fold enrichment (6-mer frequency, TF over GST control); in the assay with CRX, 1.4 fold enrichment (6-mer frequency, TF over GST control); with ETV1, 1.53 fold enrichment (6-mer frequency, TF over GST control).

Regarding TAACTA, the binding signal was 1.25 fold enrichment (6-mer frequency, TF over GST control) in the assay with FEV; 1.29 fold enrichment (6-mer frequency, TF over GST control) with ETV5; 1.51 fold enrichment (6-mer frequency, TF over GST control) with HSF1; 1.36 fold enrichment (6-mer frequency, TF over GST control) with SPIC; 1.48 fold enrichment (6-mer frequency, TF over GST control) with ELF4; 1.26 fold enrichment (6-mer frequency, TF over GST control) with ELK4. The binding signal with ETV2 was 1.49 fold enrichment (6-mer frequency, TF over GST control); in the assay with ELF3 it was 1.33 fold enrichment (6-mer frequency, TF over GST control); in the assay with CRX it was 1.87 fold enrichment (6-mer frequency, TF over GST control); with ETV1, 1.24 fold enrichment (6-mer frequency, TF over GST control).

Regarding TTGAAA, the binding signal with FEV was 1.13 fold enrichment (6-mer frequency, TF over GST control); with ETV5, 1.18 fold enrichment (6-mer frequency, TF over GST control); with HSF1 it was 1.24 fold enrichment (6-mer frequency, TF over GST control); with SPIC, 1.15 fold enrichment (6-mer frequency, TF over GST control); in the assay with ELF4, 1.21 fold enrichment (6-mer frequency, TF over GST control); with ELK4 it was 1.18 fold enrichment (6-mer frequency, TF over GST control). In addition, the binding signal was 1.28 fold enrichment (6-mer frequency, TF over GST control) in the assay with ETV2; 1.13 fold enrichment (6-mer frequency, TF over GST control) with ELF3; 1.24 fold enrichment (6-mer frequency, TF over GST control) with CRX; 1.16 fold enrichment (6-mer frequency, TF over GST control) with ETV1.

CCTACT: the binding signal is 1.62 fold enrichment (6-mer frequency, TF over GST control) in the assay with FEV; 1.57 fold enrichment (6-mer frequency, TF over GST control) with ETV5; 1.48 fold enrichment (6-mer frequency, TF over GST control) with HSF1; 1.64 fold enrichment (6-mer frequency, TF over GST control) in the assay with SPIC; 1.7 fold enrichment (6-mer frequency, TF over GST control) with ELF4; 1.76 fold enrichment (6-mer frequency, TF over GST control) with ELK4. In addition, the binding signal in the assay with ETV2 is 1.61 fold enrichment (6-mer frequency, TF over GST control); in the assay with ELF3, 1.41 fold enrichment (6-mer frequency, TF over GST control); with CRX it was 1.61 fold enrichment (6-mer frequency, TF over GST control); in the assay with ETV1, 1.49 fold enrichment (6-mer frequency, TF over GST control).

Take CTTCTC: the binding signal with FEV is 1.35 fold enrichment (6-mer frequency, TF over GST control); with ETV5, 1.27 fold enrichment (6-mer frequency, TF over GST control); in the assay with HSF1 it was 2.19 fold enrichment (6-mer frequency, TF over GST control); with SPIC, 1.55 fold enrichment (6-mer frequency, TF over GST control); in the assay with ELF4, 1.39 fold enrichment (6-mer frequency, TF over GST control); with ELK4 it was 1.42 fold enrichment (6-mer frequency, TF over GST control). Also, the binding signal was 1.39 fold enrichment (6-mer frequency, TF over GST control) with ETV2; 1.47 fold enrichment (6-mer frequency, TF over GST control) in the assay with ELF3; 1.56 fold enrichment (6-mer frequency, TF over GST control) with CRX; 1.39 fold enrichment (6-mer frequency, TF over GST control) in the assay with ETV1.

Turning to TAACTG, the binding signal with FEV is 1.28 fold enrichment (6-mer frequency, TF over GST control); with ETV5, 1.22 fold enrichment (6-mer frequency, TF over GST control); in the assay with HSF1, 1.25 fold enrichment (6-mer frequency, TF over GST control); in the assay with SPIC, 1.42 fold enrichment (6-mer frequency, TF over GST control); with ELF4, 1.19 fold enrichment (6-mer frequency, TF over GST control); with ELK4, 1.23 fold enrichment (6-mer frequency, TF over GST control). For the same sequence, the binding signal was 1.31 fold enrichment (6-mer frequency, TF over GST control) with ETV2; 1.47 fold enrichment (6-mer frequency, TF over GST control) in the assay with ELF3; 1.5 fold enrichment (6-mer frequency, TF over GST control) with CRX; 1.09 fold enrichment (6-mer frequency, TF over GST control) in the assay with ETV1.

The record behind these values is publication PMC7862700, “An all-to-all approach to the identification of sequence-specific readers for epigenetic DNA modifications on cytosine”.
